According to PubChem BioAssay AID1159580 (chemical genetic matrix, 2015):
Screen size: about 5,500 compounds; about 2,000 (36%) were called active. Not shown: some 18% with an inconclusive outcome. No stated cut-off is given here; in the data, active means normalized growth mostly below about 0.91 (no sharp cut-off); inconclusive means no clear call, values can overlap the other calls; inactive means mostly above about 0.92. Some of the results follow.

Test: chemical genetic growth profiling, strain panel (AID 1159580);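 further: tested at 20 µM; growth read once vehicle control cultures reached saturation at 30 °C; 1 = growth at the plate median or of vehicle wells; lower values mean less growth of the strain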
Settings: growth OD

Measured: normalized growth

COc1ccc(-c2oc3cc(O[C@H]4O[C@H](CO)[C@@H](O)[C@H](O)[C@H]4O)c(OC)c(O)c3c(=O)c2OC)cc1O
inactive: S. cerevisiae deletion strains, locus YAL013W, strain DEP1, hits give low values 1.02 | S. cerevisiae deletion strains, locus YAL021C, strain ccr4, hits give low values 1.01 | S. cerevisiae deletion strains, locus YAL026C, strain drs2, hits give low values 0.996 | S. cerevisiae deletion strains, locus YAL030W, strain snc1, hits give low values 1 | S. cerevisiae deletion strains, locus YBL061C, strain skt5, hits give low values 0.996 | S. cerevisiae deletion strains, locus YBR009C, strain hhf1, hits give low values 0.997 | S. cerevisiae deletion strains, locus YBR021W, strain FUR4, hits give low values 1 | S. cerevisiae deletion strains, locus YBR023C, strain chs3, hits give low values 0.992 | S. cerevisiae deletion strains, locus YBR171W, strain sec66, hits give low values 0.99 | S. cerevisiae deletion strains, locus YBR229C, strain ROT2, hits give low values 1 | S. cerevisiae deletion strains, locus YBR231C, strain swc5, hits give low values 0.99 | S. cerevisiae deletion strains, locus YBR279W, strain paf1, hits give low values 1 | S. cerevisiae deletion strains, locus YCL011C, strain gbp2, hits give low values 1 | S. cerevisiae deletion strains, locus YCL016C, strain dcc1, hits give low values 1 | S. cerevisiae deletion strains, locus YCL029C, strain bik1, hits give low values 0.969 | S. cerevisiae deletion strains, locus YCL061C, strain MRC1, hits give low values 0.998 | S. cerevisiae deletion strains, locus YCL069W, strain vba3, hits give low values 0.999 | S. cerevisiae deletion strains, locus YCR088W, strain abp1, hits give low values 0.996 | S. cerevisiae deletion strains, locus YDL005C, strain med2, hits give low values 1.01 | S. cerevisiae deletion strains, locus YDL035C, strain GPR1, hits give low values 0.991 | S. cerevisiae deletion strains, locus YDL040C, strain nat1, hits give low values 0.994 | S. cerevisiae deletion strains, locus YDL074C, strain BRE1, hits give low values 0.925 | S. cerevisiae deletion strains, locus YDL101C, strain DUN1, hits give low values 0.997 | S. cerevisiae deletion strains, locus YDL134C, strain PPH21, hits give low values 0.982 | S. cerevisiae deletion strains, locus YDL185W, strain tfp1, hits give low values 0.984 | S. cerevisiae deletion strains, locus YDL192W, strain arf1, hits give low values 0.961 | S. cerevisiae deletion strains, locus YDR001C, strain nth1, hits give low values 1 | S. cerevisiae deletion strains, locus YDR069C, strain doa4, hits give low values 1 | S. cerevisiae deletion strains, locus YDR101C, strain arx1, hits give low values 0.97 | S. cerevisiae deletion strains, locus YDR137W, strain rgp1, hits give low values 0.905 | S. cerevisiae deletion strains, locus YDR159W, strain sac3, hits give low values 1 | S. cerevisiae deletion strains, locus YDR162C, strain NBP2, hits give low values 0.983 | S. cerevisiae deletion strains, locus YDR195W, strain ref2 1.01 | S. cerevisiae deletion strains, locus YDR297W, strain sur2, hits give low values 0.989 | S. cerevisiae deletion strains, locus YDR318W, strain mcm21, hits give low values 0.962 | S. cerevisiae deletion strains, locus YDR334W, strain swr1, hits give low values 0.996 | S. cerevisiae deletion strains, locus YDR335W, strain msn5, hits give low values 1 | S. cerevisiae deletion strains, locus YDR388W, hits give low values 0.971 | S. cerevisiae deletion strains, locus YDR392W, strain spt3, hits give low values 0.897 | S. cerevisiae deletion strains, locus YDR502C, strain sam2, hits give low values 0.956 | S. cerevisiae deletion strains, locus YEL003W, strain gim4, hits give low values 0.996 | S. cerevisiae deletion strains, locus YEL037C, strain rad23, hits give low values 0.994 | S. cerevisiae deletion strains, locus YEL061C, strain CIN8 (second series), hits give low values 1 | S. cerevisiae deletion strains, locus YEL061C, strain CIN8, hits give low values 0.981 | S. cerevisiae deletion strains, locus YER015W, strain faa2, hits give low values 1.01 | S. cerevisiae deletion strains, locus YER016W, strain bim1, hits give low values 0.997 | S. cerevisiae deletion strains, locus YER110C, hits give low values 0.964 | S. cerevisiae deletion strains, locus YER111C, strain swi4, hits give low values 1 | S. cerevisiae deletion strains, locus YER155C, strain BEM2 (second series), hits give low values 0.998 | S. cerevisiae deletion strains, locus YER155C, strain BEM2, hits give low values 1.01 | S. cerevisiae deletion strains, locus YER167W, strain BCK2, hits give low values 0.999 | S. cerevisiae deletion strains, locus YFR010W, strain ubp6, hits give low values 1 | S. cerevisiae deletion strains, locus YGL078C, strain dbp3, hits give low values 0.975 | S. cerevisiae deletion strains, locus YGL086W, strain mad1, hits give low values 0.97 | S. cerevisiae deletion strains, locus YGL167C, strain pmr1, hits give low values 0.994 | S. cerevisiae deletion strains, locus YGL173C, strain kem1, hits give low values 0.989 | S. cerevisiae deletion strains, locus YGL227W, strain vid30, hits give low values 0.996 | S. cerevisiae deletion strains, locus YGL240W, strain doc1, hits give low values 1.01 | S. cerevisiae deletion strains, locus YGL248W, strain PDE1, hits give low values 0.984 | S. cerevisiae deletion strains, locus YGL253W, strain hxk2, hits give low values 1 | S. cerevisiae deletion strains, locus YGR078C, strain PAC10, hits give low values 0.959 | S. cerevisiae deletion strains, locus YGR135W, strain pre9, hits give low values 0.949 | S. cerevisiae deletion strains, locus YGR229C, strain SMI1, hits give low values 0.956 | S. cerevisiae deletion strains, locus YGR252W, strain gcn5, hits give low values 0.891 | S. cerevisiae deletion strains, locus YHR013C, strain ard1, hits give low values 1.01 | S. cerevisiae deletion strains, locus YHR027C, strain rpn1, hits give low values 1.01 | S. cerevisiae deletion strains, locus YHR030C, strain SLT2, hits give low values 1 | S. cerevisiae deletion strains, locus YHR079C, strain IRE1 (second series), hits give low values 0.99 | S. cerevisiae deletion strains, locus YHR094C, strain hxt1, hits give low values 0.981 | S. cerevisiae deletion strains, locus YHR129C, strain ARP1, hits give low values 0.969 | S. cerevisiae deletion strains, locus YHR142W, strain chs7, hits give low values 0.985 | S. cerevisiae deletion strains, locus YHR200W, strain rpn10, hits give low values 0.953 | S. cerevisiae deletion strains, locus YIL066C, strain RNR3, hits give low values 0.98 | S. cerevisiae deletion strains, locus YIL073C, strain SPO22, hits give low values 0.971 | S. cerevisiae deletion strains, locus YIL125W, strain kgd1, hits give low values 0.981 | S. cerevisiae deletion strains, locus YIR030C, strain dcg1, hits give low values 0.982 | S. cerevisiae deletion strains, locus YJL092W, strain hpr5, hits give low values 1 | S. cerevisiae deletion strains, locus YJL095W, strain BCK1 (second series), hits give low values 0.992 | S. cerevisiae deletion strains, locus YJL095W, strain BCK1, hits give low values 0.916 | S. cerevisiae deletion strains, locus YJL115W, strain asf1, hits give low values 1 | S. cerevisiae deletion strains, locus YJL129C, strain trk1, hits give low values 0.935 | S. cerevisiae deletion strains, locus YJL134W, strain LCB3, hits give low values 0.995 | S. cerevisiae deletion strains, locus YJL154C, strain vps35, hits give low values 1.01 | S. cerevisiae deletion strains, locus YJL164C, strain tpk1, hits give low values 0.992 | S. cerevisiae deletion strains, locus YJL166W, strain qcr8, hits give low values 1 | S. cerevisiae deletion strains, locus YJL168C, strain set2, hits give low values 0.977 | S. cerevisiae deletion strains, locus YJL187C, strain SWE1 (second series), hits give low values 0.965 | S. cerevisiae deletion strains, locus YJL187C, strain SWE1, hits give low values 1.01 | S. cerevisiae deletion strains, locus YJR043C, strain POL32, hits give low values 0.982 | S. cerevisiae deletion strains, locus YKL009W, strain mrt4, hits give low values 0.965 | S. cerevisiae deletion strains, locus YKL068W, hits give low values 0.99 | S. cerevisiae deletion strains, locus YKL085W, strain MDH1 (second series), hits give low values 0.994 | S. cerevisiae deletion strains, locus YKL085W, strain MDH1, hits give low values 0.994 | S. cerevisiae deletion strains, locus YKL160W, strain elf1, hits give low values 0.992 | S. cerevisiae deletion strains, locus YKR001C, strain vps1, hits give low values 1 | S. cerevisiae deletion strains, locus YKR026C, strain gcn3, hits give low values 0.995 | S. cerevisiae deletion strains, locus YKR091W, strain srl3, hits give low values 1 | S. cerevisiae deletion strains, locus YLL001W, strain dnm1, hits give low values 0.994 | S. cerevisiae deletion strains, locus YLL026W, hits give low values 0.995 | S. cerevisiae deletion strains, locus YLL041C, strain sdh2, hits give low values 1 | S. cerevisiae deletion strains, locus YLR027C, strain aat2, hits give low values 1.01 | S. cerevisiae deletion strains, locus YLR039C, strain RIC1, hits give low values 0.989 | S. cerevisiae deletion strains, locus YLR058C, strain SHM2, hits give low values 0.989 | S. cerevisiae deletion strains, locus YLR102C, strain apc9, hits give low values 0.968 | S. cerevisiae deletion strains, locus YLR221C, strain rsa3, hits give low values 0.997 | S. cerevisiae deletion strains, locus YLR258W, strain gsy2, hits give low values 1 | S. cerevisiae deletion strains, locus YLR262C, strain YPT6 (second series), hits give low values 0.951 | S. cerevisiae deletion strains, locus YLR262C, strain YPT6, hits give low values 0.979 | S. cerevisiae deletion strains, locus YLR268W, strain sec22, hits give low values 0.955 | S. cerevisiae deletion strains, locus YLR320W, strain mms22, hits give low values 0.993 | S. cerevisiae deletion strains, locus YLR330W, strain CHS5, hits give low values 1.01 | S. cerevisiae deletion strains, locus YLR342W, strain FKS1 (second series), hits give low values 0.983 | S. cerevisiae deletion strains, locus YLR342W, strain FKS1, hits give low values 0.995 | S. cerevisiae deletion strains, locus YLR357W, strain rsc2, hits give low values 0.985 | S. cerevisiae deletion strains, locus YLR370C, strain arc18, hits give low values 0.989 | S. cerevisiae deletion strains, locus YLR371W, strain rom2, hits give low values 0.979 | S. cerevisiae deletion strains, locus YLR384C, strain iki3, hits give low values 1.01 | S. cerevisiae deletion strains, locus YLR418C, strain cdc73, hits give low values 0.877 | S. cerevisiae deletion strains, locus YML016C, strain PPZ1, hits give low values 0.994 | S. cerevisiae deletion strains, locus YML032C, strain rad52, hits give low values 0.969 | S. cerevisiae deletion strains, locus YML120C, strain ndi1, hits give low values 0.998 | S. cerevisiae deletion strains, locus YML124C, strain tub3, hits give low values 0.981 | S. cerevisiae deletion strains, locus YMR058W, strain fet3, hits give low values 0.998 | S. cerevisiae deletion strains, locus YMR078C, strain ctf18, hits give low values 0.976 | S. cerevisiae deletion strains, locus YMR125W, strain sto1, hits give low values 0.995 | S. cerevisiae deletion strains, locus YMR129W, hits give low values 0.998 | S. cerevisiae deletion strains, locus YMR205C, strain PFK2, hits give low values 0.981 | S. cerevisiae deletion strains, locus YMR223W, strain ubp8, hits give low values 0.977 | S. cerevisiae deletion strains, locus YMR231W, strain pep5, hits give low values 0.995 | S. cerevisiae deletion strains, locus YMR307W, strain GAS1, hits give low values 0.92 | S. cerevisiae deletion strains, locus YNL067W, strain RPL9B, hits give low values 0.98 | S. cerevisiae deletion strains, locus YNL071W, strain lat1, hits give low values 1.01 | S. cerevisiae deletion strains, locus YNL209W, strain ssb2, hits give low values 0.998 | S. cerevisiae deletion strains, locus YNL233W, strain BNI4, hits give low values 0.977 | S. cerevisiae deletion strains, locus YNL248C, strain rpa49, hits give low values 1 | S. cerevisiae deletion strains, locus YNL250W, strain rad50, hits give low values 0.974 | S. cerevisiae deletion strains, locus YNL271C, strain bni1, hits give low values 0.978 | S. cerevisiae deletion strains, locus YNL298W, strain CLA4, hits give low values 0.963 | S. cerevisiae deletion strains, locus YNL307C, strain MCK1, hits give low values 0.928 | S. cerevisiae deletion strains, locus YNL322C, strain KRE1 (second series), hits give low values 0.999 | S. cerevisiae deletion strains, locus YNL322C, strain KRE1, hits give low values 0.985 | S. cerevisiae deletion strains, locus YNR049C, strain mso1, hits give low values 1 | S. cerevisiae deletion strains, locus YNR052C, strain pop2, hits give low values 0.948 | S. cerevisiae deletion strains, locus YOL012C, strain htz1 0.832 | S. cerevisiae deletion strains, locus YOL147C, strain pex11, hits give low values 0.962 | S. cerevisiae deletion strains, locus YOR001W, strain rrp6, hits give low values 1.02 | S. cerevisiae deletion strains, locus YOR061W, strain CKA2, hits give low values 0.993 | S. cerevisiae deletion strains, locus YOR069W, strain VPS5, hits give low values 0.997 | S. cerevisiae deletion strains, locus YOR070C, strain gyp1, hits give low values 1.02 | S. cerevisiae deletion strains, locus YOR080W, strain dia2, hits give low values 0.999 | S. cerevisiae deletion strains, locus YOR083W, strain WHI5, hits give low values 1 | S. cerevisiae deletion strains, locus YOR106W, strain vam3, hits give low values 1 | S. cerevisiae deletion strains, locus YOR136W, strain idh2, hits give low values 0.986 | S. cerevisiae deletion strains, locus YOR144C, strain elg1, hits give low values 0.968 | S. cerevisiae deletion strains, locus YOR184W, strain ser1, hits give low values 0.944 | S. cerevisiae deletion strains, locus YOR265W, strain rbl2, hits give low values 0.993 | S. cerevisiae deletion strains, locus YOR270C, strain vph1, hits give low values 0.987 | S. cerevisiae deletion strains, locus YOR290C, strain snf2, hits give low values 0.984 | S. cerevisiae deletion strains, locus YOR316C, strain cot1, hits give low values 0.974 | S. cerevisiae deletion strains, locus YPL051W, strain arl3, hits give low values 0.998 | S. cerevisiae deletion strains, locus YPL078C, strain atp4, hits give low values 1.01 | S. cerevisiae deletion strains, locus YPL106C, strain sse1, hits give low values 0.995 | S. cerevisiae deletion strains, locus YPL240C, strain hsp82, hits give low values 1 | S. cerevisiae deletion strains, locus YPR119W, strain clb2, hits give low values 0.978 | S. cerevisiae deletion strains, locus YPR141C, strain kar3, hits give low values 0.977 | S. cerevisiae deletion strains, locus YPR163C, strain tif3, hits give low values 0.933 | S. cerevisiae deletion strains, locus YPR167C, strain met16, hits give low values 0.978 | S. cerevisiae deletion strains, strain wtn01, hits give low values 0.971 | S. cerevisiae strains, strain wild type, hits give low values 0.993
